From publication PMC7862700, “An all-to-all approach to the identification of sequence-specific readers for epigenetic DNA modifications on cytosine”

Legend:
Experiment in all cases: DAPPL (digital affinity profiling via proximity ligation, sequencing); 10 mM Tris-HCl pH 7.5, 50 mM NaCl, 1 mM DTT, 4% glycerol, room temperature, 30 min; GST-TFs on glutathione beads, 16-mer random dsDNA library, 0.1% formaldehyde crosslink after washing; high values mean tight binding
Conditions in all cases: protein: recombinant; tags: N-terminal GST; dsDNA, one strand shown
FLI1 = target: T1, FLI1 (Homo sapiens, UniProt Q01543 1-452)
T1 sequence: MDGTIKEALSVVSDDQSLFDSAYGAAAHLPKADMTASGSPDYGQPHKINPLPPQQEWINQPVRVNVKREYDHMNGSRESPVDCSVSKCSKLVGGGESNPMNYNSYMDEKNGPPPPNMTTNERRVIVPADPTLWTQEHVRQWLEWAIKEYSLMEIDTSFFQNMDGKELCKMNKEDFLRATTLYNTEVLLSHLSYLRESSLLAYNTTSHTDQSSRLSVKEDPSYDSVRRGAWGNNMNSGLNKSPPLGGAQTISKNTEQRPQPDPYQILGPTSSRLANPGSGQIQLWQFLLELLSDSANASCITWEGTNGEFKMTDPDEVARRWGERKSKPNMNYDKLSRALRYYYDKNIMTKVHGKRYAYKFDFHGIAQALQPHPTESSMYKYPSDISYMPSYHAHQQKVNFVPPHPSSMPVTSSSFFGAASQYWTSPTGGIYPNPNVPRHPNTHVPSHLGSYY
Method in brief: (§1)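 Beads coated with glutathione captured GST-fused human transcription factors that had been expressed in yeast, and the factors were then given DNA barcodes and pooled with a tag-only sample. The pools were incubated with 200 nmole of a random double-stranded 16-mer DNA library in Tris/NaCl/DTT/glycerol buffer for 30 min at room temperature, washed, crosslinked with 0.1% formaldehyde and proximity-ligated with BsaI/T4 ligase at 37 °C for 1 h. PCR amplification and Illumina NextSeq500 sequencing came last. Binding signal is each hexamer's read frequency for a factor divided by its frequency for the tag-only sample.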

ELK1 = target: T2, ELK1 (Homo sapiens, UniProt P19419 1-428)
T2 sequence: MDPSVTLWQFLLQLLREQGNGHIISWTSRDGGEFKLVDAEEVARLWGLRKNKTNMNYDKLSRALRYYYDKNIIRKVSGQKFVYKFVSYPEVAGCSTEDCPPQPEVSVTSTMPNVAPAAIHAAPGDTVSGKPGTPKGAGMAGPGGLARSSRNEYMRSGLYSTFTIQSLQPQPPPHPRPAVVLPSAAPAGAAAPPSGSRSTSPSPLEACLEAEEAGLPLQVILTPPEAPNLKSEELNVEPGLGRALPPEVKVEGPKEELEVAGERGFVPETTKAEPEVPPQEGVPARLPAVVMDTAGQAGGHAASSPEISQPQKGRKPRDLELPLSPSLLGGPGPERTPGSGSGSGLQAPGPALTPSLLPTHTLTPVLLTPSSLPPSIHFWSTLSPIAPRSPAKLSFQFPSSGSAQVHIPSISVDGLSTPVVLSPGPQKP
Method in brief: as §1

GABPA = target: T3, GABPA (Homo sapiens, UniProt Q06546 1-454)
T3 sequence: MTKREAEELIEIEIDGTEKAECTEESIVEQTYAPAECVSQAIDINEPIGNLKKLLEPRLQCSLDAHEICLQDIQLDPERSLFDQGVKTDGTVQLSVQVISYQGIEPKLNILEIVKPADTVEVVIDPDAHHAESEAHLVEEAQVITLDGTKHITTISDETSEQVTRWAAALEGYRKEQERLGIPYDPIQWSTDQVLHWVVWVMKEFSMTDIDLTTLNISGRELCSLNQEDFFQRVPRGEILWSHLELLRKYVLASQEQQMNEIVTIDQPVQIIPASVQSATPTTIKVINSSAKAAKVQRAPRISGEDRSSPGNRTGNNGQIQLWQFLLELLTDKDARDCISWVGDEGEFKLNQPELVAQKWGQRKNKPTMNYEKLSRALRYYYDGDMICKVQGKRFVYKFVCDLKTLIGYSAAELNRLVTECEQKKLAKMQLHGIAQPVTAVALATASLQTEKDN
Method in brief: as §1

ERG = target: T4, ERG (Homo sapiens, UniProt P11308 1-479)
T4 sequence: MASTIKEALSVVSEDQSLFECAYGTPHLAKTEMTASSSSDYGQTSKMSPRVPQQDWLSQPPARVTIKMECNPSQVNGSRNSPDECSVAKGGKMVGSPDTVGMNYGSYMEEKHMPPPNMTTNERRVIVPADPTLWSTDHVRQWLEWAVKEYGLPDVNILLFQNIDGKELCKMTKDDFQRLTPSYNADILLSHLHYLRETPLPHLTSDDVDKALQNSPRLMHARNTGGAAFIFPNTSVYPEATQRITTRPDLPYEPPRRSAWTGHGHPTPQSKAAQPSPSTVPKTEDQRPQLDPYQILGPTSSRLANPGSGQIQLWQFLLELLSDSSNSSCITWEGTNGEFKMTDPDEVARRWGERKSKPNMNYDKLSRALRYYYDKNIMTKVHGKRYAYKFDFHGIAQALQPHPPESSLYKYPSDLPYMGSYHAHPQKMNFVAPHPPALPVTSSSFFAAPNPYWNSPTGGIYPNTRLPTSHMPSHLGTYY
Method in brief: as §1

ELF1 = ELF1 (Homo sapiens, UniProt P32519 1-619)
Chain of ELF1 (P32519 whole entry): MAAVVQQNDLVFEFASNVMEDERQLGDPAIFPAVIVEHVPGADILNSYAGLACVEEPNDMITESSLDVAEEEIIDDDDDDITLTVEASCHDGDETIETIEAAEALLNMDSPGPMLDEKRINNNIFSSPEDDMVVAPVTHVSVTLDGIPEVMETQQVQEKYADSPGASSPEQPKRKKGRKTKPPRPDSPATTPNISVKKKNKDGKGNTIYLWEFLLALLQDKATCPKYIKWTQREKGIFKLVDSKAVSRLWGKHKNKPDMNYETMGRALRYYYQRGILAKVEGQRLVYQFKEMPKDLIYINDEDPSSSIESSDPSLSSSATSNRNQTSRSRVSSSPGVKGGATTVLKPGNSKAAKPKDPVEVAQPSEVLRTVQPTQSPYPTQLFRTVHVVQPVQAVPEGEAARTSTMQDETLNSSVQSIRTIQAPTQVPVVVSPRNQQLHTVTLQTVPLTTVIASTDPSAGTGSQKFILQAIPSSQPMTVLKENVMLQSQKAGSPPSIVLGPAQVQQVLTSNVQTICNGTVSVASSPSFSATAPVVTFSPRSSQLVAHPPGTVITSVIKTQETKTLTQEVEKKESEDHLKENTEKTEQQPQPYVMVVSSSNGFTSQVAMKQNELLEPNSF
Method in brief: as §1

EHF = target: T5, EHF (Homo sapiens, UniProt Q9NZC4 1-300)
T5 sequence: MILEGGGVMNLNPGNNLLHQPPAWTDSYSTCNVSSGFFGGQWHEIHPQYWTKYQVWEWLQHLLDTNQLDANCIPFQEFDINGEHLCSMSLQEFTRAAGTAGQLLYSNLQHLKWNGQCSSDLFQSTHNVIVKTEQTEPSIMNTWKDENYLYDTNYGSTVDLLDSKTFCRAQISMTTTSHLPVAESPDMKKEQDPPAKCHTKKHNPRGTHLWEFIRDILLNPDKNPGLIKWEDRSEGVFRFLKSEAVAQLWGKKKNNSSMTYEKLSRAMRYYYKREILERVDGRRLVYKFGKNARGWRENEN
Method in brief: as §1

SPI1 = SPI1 (Homo sapiens, UniProt P17947 1-270)
Method in brief: as §1

SPIB = SPIB (Homo sapiens, UniProt Q01892 1-262)
Chain of SPIB (Q01892 whole entry): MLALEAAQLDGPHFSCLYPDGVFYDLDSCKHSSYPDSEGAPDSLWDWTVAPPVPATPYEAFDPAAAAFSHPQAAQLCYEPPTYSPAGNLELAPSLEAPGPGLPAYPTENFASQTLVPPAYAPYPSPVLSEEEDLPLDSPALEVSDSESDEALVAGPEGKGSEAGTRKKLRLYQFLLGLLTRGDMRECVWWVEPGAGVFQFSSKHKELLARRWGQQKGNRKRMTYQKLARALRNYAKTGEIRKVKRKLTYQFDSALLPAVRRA
Method in brief: as §1

ELK3 = target: T6, ELK3 (Homo sapiens, UniProt P41970 1-407)
T6 sequence: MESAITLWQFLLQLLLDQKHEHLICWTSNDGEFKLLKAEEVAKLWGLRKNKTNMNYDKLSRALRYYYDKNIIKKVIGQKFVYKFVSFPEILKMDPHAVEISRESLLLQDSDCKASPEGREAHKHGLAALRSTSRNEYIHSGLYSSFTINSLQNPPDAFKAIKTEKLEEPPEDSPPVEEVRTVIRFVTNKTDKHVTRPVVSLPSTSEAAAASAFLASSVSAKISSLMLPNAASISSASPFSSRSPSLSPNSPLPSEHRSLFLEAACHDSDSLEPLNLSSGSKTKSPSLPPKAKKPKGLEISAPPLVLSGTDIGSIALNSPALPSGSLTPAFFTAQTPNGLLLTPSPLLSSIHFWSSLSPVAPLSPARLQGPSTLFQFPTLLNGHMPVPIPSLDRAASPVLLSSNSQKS
Method in brief: as §1

FEV = target: T7, FEV (Homo sapiens, UniProt Q99581 1-238)
T7 sequence: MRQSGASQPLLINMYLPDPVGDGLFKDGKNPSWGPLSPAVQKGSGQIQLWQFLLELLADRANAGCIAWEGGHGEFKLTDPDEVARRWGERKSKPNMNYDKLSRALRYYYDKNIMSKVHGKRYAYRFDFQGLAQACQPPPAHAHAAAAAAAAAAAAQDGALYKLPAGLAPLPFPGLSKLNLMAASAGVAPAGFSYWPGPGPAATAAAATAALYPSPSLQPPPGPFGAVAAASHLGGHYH
Method in brief: as §1

ETV5 = ETV5 (Homo sapiens, UniProt P41161 1-510)
Chain of ETV5 (P41161 whole entry): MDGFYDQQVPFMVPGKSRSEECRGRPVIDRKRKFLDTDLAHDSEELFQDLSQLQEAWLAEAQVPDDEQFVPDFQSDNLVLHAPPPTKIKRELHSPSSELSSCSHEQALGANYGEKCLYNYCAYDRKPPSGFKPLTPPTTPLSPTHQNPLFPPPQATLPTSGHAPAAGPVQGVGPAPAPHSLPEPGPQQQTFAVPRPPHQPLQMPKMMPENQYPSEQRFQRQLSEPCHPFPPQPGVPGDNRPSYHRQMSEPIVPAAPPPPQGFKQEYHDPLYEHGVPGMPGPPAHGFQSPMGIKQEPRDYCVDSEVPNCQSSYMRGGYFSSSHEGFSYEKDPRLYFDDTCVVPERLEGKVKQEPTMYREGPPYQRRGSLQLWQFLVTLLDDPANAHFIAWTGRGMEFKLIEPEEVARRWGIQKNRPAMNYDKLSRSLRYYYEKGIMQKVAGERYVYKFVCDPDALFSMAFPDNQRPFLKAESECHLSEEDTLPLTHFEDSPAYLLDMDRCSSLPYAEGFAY
Method in brief: as §1

SPIC = target: T8, SPIC (Homo sapiens, UniProt Q8N5J4 1-248)
T8 sequence: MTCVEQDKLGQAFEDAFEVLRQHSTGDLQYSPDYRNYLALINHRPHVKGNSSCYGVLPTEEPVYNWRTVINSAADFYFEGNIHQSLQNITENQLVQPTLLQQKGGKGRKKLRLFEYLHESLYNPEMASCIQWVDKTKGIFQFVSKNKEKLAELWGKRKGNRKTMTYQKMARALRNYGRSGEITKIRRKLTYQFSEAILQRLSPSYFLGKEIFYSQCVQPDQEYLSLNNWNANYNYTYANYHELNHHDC
Method in brief: as §1

ELF4 = ELF4 (Homo sapiens, UniProt Q99607 1-663)
Chain of ELF4 (Q99607 whole entry): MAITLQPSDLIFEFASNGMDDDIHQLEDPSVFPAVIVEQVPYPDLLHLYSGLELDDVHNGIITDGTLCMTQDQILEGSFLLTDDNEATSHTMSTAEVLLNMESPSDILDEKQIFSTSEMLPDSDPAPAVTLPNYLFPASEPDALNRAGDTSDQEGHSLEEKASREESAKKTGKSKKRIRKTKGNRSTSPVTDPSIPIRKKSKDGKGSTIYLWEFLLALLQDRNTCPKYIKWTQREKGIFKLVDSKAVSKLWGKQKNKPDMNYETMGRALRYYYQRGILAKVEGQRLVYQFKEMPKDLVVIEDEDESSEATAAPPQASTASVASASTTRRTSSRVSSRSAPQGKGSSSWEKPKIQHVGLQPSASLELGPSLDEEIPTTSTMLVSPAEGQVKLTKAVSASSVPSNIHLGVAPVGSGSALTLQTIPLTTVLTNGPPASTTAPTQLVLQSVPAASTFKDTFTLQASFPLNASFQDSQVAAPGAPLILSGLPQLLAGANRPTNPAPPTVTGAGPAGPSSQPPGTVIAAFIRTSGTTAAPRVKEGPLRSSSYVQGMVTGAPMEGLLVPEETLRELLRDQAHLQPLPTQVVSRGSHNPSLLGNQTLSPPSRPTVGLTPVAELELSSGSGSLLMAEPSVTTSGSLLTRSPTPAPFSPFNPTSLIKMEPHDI
Method in brief: as §1

ELK4 = target: T9, ELK4 (Homo sapiens, UniProt P28324-2 1-405)
T9 sequence: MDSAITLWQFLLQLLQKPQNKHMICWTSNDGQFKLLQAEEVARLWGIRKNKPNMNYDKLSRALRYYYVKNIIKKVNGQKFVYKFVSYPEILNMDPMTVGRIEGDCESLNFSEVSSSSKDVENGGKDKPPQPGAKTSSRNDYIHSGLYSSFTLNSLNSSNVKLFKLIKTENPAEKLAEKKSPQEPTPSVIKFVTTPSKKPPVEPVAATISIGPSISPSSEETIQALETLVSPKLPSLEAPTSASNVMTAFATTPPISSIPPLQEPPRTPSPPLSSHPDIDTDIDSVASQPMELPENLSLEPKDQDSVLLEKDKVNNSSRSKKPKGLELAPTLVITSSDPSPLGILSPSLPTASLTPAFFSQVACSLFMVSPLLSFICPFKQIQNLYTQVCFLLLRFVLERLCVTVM
Method in brief: as §1

ETV2 = target: T10, ETV2 (Homo sapiens, UniProt O00321 1-342)
T10 sequence: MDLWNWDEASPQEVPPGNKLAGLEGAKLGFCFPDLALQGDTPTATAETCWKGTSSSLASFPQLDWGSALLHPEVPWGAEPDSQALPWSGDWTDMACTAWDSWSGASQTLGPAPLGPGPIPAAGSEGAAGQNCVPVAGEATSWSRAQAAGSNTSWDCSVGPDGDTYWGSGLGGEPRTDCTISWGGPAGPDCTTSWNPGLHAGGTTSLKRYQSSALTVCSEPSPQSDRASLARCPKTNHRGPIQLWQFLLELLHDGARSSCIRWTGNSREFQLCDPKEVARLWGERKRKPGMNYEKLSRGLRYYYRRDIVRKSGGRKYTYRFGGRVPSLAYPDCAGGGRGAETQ
Method in brief: as §1

ELF3 = target: T11, ELF3 (Homo sapiens, UniProt P78545 1-371)
T11 sequence: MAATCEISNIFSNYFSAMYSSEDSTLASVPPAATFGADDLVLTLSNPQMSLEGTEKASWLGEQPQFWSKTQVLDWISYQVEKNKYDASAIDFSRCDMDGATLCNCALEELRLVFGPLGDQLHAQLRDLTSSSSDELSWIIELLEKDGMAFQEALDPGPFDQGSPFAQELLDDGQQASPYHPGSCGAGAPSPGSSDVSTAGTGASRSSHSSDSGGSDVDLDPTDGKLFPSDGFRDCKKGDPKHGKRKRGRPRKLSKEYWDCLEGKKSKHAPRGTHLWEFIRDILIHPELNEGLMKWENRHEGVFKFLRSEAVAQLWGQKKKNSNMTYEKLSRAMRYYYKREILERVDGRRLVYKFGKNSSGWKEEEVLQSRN
Method in brief: as §1

ETV1 = ETV1 (Homo sapiens, UniProt P50549 1-477)
Chain of ETV1 (P50549 whole entry): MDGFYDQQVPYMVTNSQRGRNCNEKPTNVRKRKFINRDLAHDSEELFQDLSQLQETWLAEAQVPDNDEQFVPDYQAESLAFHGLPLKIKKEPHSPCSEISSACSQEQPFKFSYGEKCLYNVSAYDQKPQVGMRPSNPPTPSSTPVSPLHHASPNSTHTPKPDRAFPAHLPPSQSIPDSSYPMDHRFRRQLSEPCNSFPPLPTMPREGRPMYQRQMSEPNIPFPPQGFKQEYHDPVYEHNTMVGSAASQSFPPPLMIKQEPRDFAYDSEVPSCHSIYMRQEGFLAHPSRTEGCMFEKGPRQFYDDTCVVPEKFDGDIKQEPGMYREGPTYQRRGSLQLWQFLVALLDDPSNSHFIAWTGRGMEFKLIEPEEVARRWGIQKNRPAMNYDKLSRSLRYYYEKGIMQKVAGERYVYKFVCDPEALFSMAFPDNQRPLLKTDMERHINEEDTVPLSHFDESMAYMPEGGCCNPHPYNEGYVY
Method in brief: as §1

Sequence	binding signal (FLI1)	binding signal (ELK1)	binding signal (GABPA)	binding signal (ERG)	binding signal (ELF1)	binding signal (EHF)	binding signal (SPI1)	binding signal (SPIB)	binding signal (ELK3)	binding signal (FEV)	binding signal (ETV5)	binding signal (SPIC)	binding signal (ELF4)	binding signal (ELK4)	binding signal (ETV2)	binding signal (ELF3)	binding signal (ETV1)
CGACGT	1.23 fold enrichment (6-mer frequency, TF over GST control)	1.09 fold enrichment (6-mer frequency, TF over GST control)	1.22 fold enrichment (6-mer frequency, TF over GST control)	1.06 fold enrichment (6-mer frequency, TF over GST control)	1.11 fold enrichment (6-mer frequency, TF over GST control)	1.14 fold enrichment (6-mer frequency, TF over GST control)	1.08 fold enrichment (6-mer frequency, TF over GST control)	1 fold enrichment (6-mer frequency, TF over GST control)	1.07 fold enrichment (6-mer frequency, TF over GST control)	1.09 fold enrichment (6-mer frequency, TF over GST control)	1.12 fold enrichment (6-mer frequency, TF over GST control)	1.05 fold enrichment (6-mer frequency, TF over GST control)	1.21 fold enrichment (6-mer frequency, TF over GST control)	1.15 fold enrichment (6-mer frequency, TF over GST control)	1.49 fold enrichment (6-mer frequency, TF over GST control)	1.09 fold enrichment (6-mer frequency, TF over GST control)	1.05 fold enrichment (6-mer frequency, TF over GST control)
GCTACG	1.29 fold enrichment (6-mer frequency, TF over GST control)	1.22 fold enrichment (6-mer frequency, TF over GST control)	1.11 fold enrichment (6-mer frequency, TF over GST control)	1.11 fold enrichment (6-mer frequency, TF over GST control)	1.17 fold enrichment (6-mer frequency, TF over GST control)	1.19 fold enrichment (6-mer frequency, TF over GST control)	1.04 fold enrichment (6-mer frequency, TF over GST control)	1.16 fold enrichment (6-mer frequency, TF over GST control)	1.26 fold enrichment (6-mer frequency, TF over GST control)	1.16 fold enrichment (6-mer frequency, TF over GST control)	1.14 fold enrichment (6-mer frequency, TF over GST control)	1.12 fold enrichment (6-mer frequency, TF over GST control)	1.14 fold enrichment (6-mer frequency, TF over GST control)	1.41 fold enrichment (6-mer frequency, TF over GST control)	1.1 fold enrichment (6-mer frequency, TF over GST control)	1.19 fold enrichment (6-mer frequency, TF over GST control)	1.25 fold enrichment (6-mer frequency, TF over GST control)
CCGGTA	1.48 fold enrichment (6-mer frequency, TF over GST control)	1.51 fold enrichment (6-mer frequency, TF over GST control)	1.46 fold enrichment (6-mer frequency, TF over GST control)	1.7 fold enrichment (6-mer frequency, TF over GST control)	1.5 fold enrichment (6-mer frequency, TF over GST control)	1.62 fold enrichment (6-mer frequency, TF over GST control)	1.45 fold enrichment (6-mer frequency, TF over GST control)	1.59 fold enrichment (6-mer frequency, TF over GST control)	1.41 fold enrichment (6-mer frequency, TF over GST control)	1.81 fold enrichment (6-mer frequency, TF over GST control)	1.59 fold enrichment (6-mer frequency, TF over GST control)	1.69 fold enrichment (6-mer frequency, TF over GST control)	1.45 fold enrichment (6-mer frequency, TF over GST control)	1.41 fold enrichment (6-mer frequency, TF over GST control)	1.52 fold enrichment (6-mer frequency, TF over GST control)	1.6 fold enrichment (6-mer frequency, TF over GST control)	1.59 fold enrichment (6-mer frequency, TF over GST control)
